Most compounds without a hit are left out; they make up all but 21% or so of the library.
TDP1 cell CPT: qHTS for Inhibitors of human tyrosyl-DNA phosphodiesterase 1 (TDP1): qHTS in cells in presence of CPT; chicken DT40 Tdp1-/-;hTDP1 cells + 20 nM CPT, ATP luminescence, 48 h; hit rate 12% among 420,000; Potency, µM (doses to about 46.2 µM), inactives show at the highest dose activity change, negative = growth inhibition, actives largely listed as inhibitors; note: potency is the fitted concentration of half-maximal effect; % is set by controls: 0 for no effect and ±100 for the full control effect; nearly all actives have a fitted effect of over 55% in size
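Chicken DT40 Tdp1-/- cells stably complemented with human TDP1 were seeded at 400 cells/well in medium containing 20 nM camptothecin, exposed to pin-transferred compounds, and grown at 37 °C for at least 48 hr. Viability was read as ATP luminescence.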
IL-1B inflam inh: qHTS for Inhibitors of Inflammasome Signaling: IL-1-beta AlphaLISA Primary Screen; activity change, % at 57.5 µM; AID 743279, 2014; THP-1 LPS/ATP IL-1B secretion, AlphaLISA, 16 h; stronger effect = lower value; hit rate 4.7% among 360,000; in the data active = activity change below about -50%; inconclusive = mostly about -30% to -49%; note: % is set by controls: 0 for no effect and ±100 for the full control effect
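Secreted IL-1B measured by AlphaLISA bead assay after 16 h compound exposure of THP-1 cells; compounds (final up to 57.5 uM) added 1 h before LPS (250 ng/mL) and ATP (1.25 mM) stimulation; lower signal means less secretion.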
DT40 TDP1 no CPT: qHTS for Inhibitors of human tyrosyl-DNA phosphodiesterase 1 (TDP1): qHTS in cells in absence of CPT. DT40 Tdp1-/- hTDP1 cells, no CPT, ATP luminescence, 48 h. Potency, µM (top dose mostly 46.2 µM), without a hit: at the top dose activity change, negative = growth inhibition, hits mostly inhibitors. hit rate 15% among 420,000. AID 686978, 2013; note: potency is the fitted concentration of half-maximal effect; % is set by controls: 0 for no effect and ±100 for the full control effect; nearly all actives have a fitted effect of over 55% in size
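Readout: luminescence from CellTiter-Glo after 30 min in the dark at RT. Cells: DT40 Tdp1-/- with stable hTDP1, 400/well. Exposure: compounds alone, ≥48 hr, 37 °C.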
ClpP mod: qHTS Assay for Activators of ClpP; ATP-dependent Clp protease proteolytic subunit (Bacillus subtilis (strain 168)), P80244; purified B. subtilis ClpP, FRET peptide cleavage, 20 min; Potency, µM (highest dose often 57.5 µM), inactives show top-dose activity change, negative = active; hit rate 1.9% among 340,000; AID 651965, 2013; active = well fitted falling curve with a large enough effect; inconclusive = small, poorly fitted or top-dose-only effect; inactive = no such curve, though single readings can be large or run the other way; note: potency is the fitted concentration of half-maximal effect; the source files actives as falling curves though it sought activators and does not explain the sign; nearly all actives have a fitted effect of over 65% in size
Target sequence (P80244 whole entry, looked up): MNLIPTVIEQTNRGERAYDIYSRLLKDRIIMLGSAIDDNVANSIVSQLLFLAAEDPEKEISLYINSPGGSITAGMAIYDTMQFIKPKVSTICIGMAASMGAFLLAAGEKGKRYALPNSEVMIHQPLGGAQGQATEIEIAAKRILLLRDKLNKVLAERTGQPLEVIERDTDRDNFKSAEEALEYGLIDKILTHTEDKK
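FRET quenching reversal measured ClpP activation: 10 microg/mL B. subtilis ClpP at pH 8 with the FRET-FV decapeptide, read at 430 nm after 320 nm excitation. The 20-min minus 0-min signal was scaled between DMSO/no-enzyme wells and ADEP (5.8 microM final).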
DRD3 antagonist: qHTS of D3 Dopamine Receptor Antagonist: qHTS; AID 652054, 2013; max response, negative = inhibition, %; D(3) dopamine receptor (Homo sapiens), P35462; hit rate 2.5% among 360,000; D3R cells, DiscoveRx beta-arrestin luminescence, antagonist mode; stronger effect = lower value; in the data active = max response below about -50%; inconclusive = no clear call, values can overlap the other calls; note: % is set by controls: 0 for no effect and ±100 for the full control effect
Target sequence (P35462 whole entry, looked up): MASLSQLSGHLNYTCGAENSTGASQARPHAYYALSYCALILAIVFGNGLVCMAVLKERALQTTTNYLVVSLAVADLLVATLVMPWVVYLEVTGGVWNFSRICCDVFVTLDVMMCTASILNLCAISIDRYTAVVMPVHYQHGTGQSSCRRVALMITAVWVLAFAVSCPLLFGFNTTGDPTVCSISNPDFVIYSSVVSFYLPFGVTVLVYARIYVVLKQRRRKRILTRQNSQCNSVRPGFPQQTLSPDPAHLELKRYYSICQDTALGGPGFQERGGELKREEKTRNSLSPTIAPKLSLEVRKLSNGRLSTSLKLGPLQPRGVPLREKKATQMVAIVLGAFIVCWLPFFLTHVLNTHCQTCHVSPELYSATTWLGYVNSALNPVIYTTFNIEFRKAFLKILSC
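Cells plated overnight at 1500 cells/well, then exposed to library compounds with dopamine controls for 90 minutes at 37 degrees C. DiscoveRx reagent added for 30–60 minutes at room temperature; luminescence read, quantitative HTS format.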
DRD3 agonist: qHTS of D3 Dopamine Receptor Agonist: qHTS; D3R DiscoveRx beta-arrestin cells, luminescence, 90 min; max activation, %; hit rate 0.58% among 410,000; AID 652048, 2013; in the data active = max activation above about 30%; note: 0% is about no effect
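Cells at 1500/well, incubated overnight, then treated with pinned compounds (dopamine as control) for 90 min at 37 degrees C. DiscoveRx reagent added for 30 - 60 minutes at room temperature; luminescence read.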
* = called active by the depositor. Unless noted, calls come from the whole dose curve; as a rule, active = well fitted inhibition curve with a large enough effect; inconclusive = small, poorly fitted or top-dose-only effect; inactive = flat fitted curve, though single readings scatter.

`Cc1cc2c(cc1C)-c1c(ssc1=Nc1ccc(S(N)(=O)=O)cc1)C(C)(C)N2` gave TDP1 cell CPT inconclusive, IL-1B inflam inh 15, DT40 TDP1 no CPT 16µM*, ClpP mod 1%, DRD3 antagonist -16 and DRD3 agonist -5.
`CC(C)N1C(=O)CCN(C=O)c2ccccc21` gave TDP1 cell CPT 6%, IL-1B inflam inh -2, DT40 TDP1 no CPT 2%, ClpP mod 0%, DRD3 antagonist -8 and DRD3 agonist 3.
For CCOC(=O)c1sc(-c2ccc(Cl)cc2)nc1O the results were TDP1 cell CPT 19%, IL-1B inflam inh 2, DT40 TDP1 no CPT 1%, ClpP mod 0%, DRD3 antagonist 17 and DRD3 agonist 17.
Screening Fc1cccc(CSc2nnc3c(n2)[nH]c2ccccc23)c1 returned TDP1 cell CPT -20%, IL-1B inflam inh 0, DT40 TDP1 no CPT -8%, ClpP mod 2%, DRD3 antagonist -17 and DRD3 agonist -6.
For Cc1ccc(C(=O)Nc2ccc(-n3c(C)nc4ccccc4c3=O)cc2)cc1[N+](=O)[O-] the results were TDP1 cell CPT 9.2µM*, DT40 TDP1 no CPT 7.3µM*, ClpP mod 2% and DRD3 agonist -11.
Screening O=C(NCc1ccc(F)cc1)c1ccc(S(=O)(=O)Nc2cccc(C(F)(F)F)c2)cc1 returned TDP1 cell CPT inconclusive, IL-1B inflam inh -14, DT40 TDP1 no CPT inconclusive, ClpP mod 14µM*, DRD3 antagonist -26 and DRD3 agonist -4.
`O=C(Nc1cccc(-c2cccc(Cl)c2)c1)C1CCN(CC2CCOC2)CC1` (stereo unspecified) gave TDP1 cell CPT inconclusive, IL-1B inflam inh -25, DT40 TDP1 no CPT inconclusive, ClpP mod -1%, DRD3 antagonist -15 and DRD3 agonist 4.
`O=c1[nH]cnc2c1sc1nc3c(c(-c4ccc(Cl)cc4)c12)CCC3` gave TDP1 cell CPT -5%, IL-1B inflam inh 56, DT40 TDP1 no CPT -28%, ClpP mod inconclusive, DRD3 antagonist 17 and DRD3 agonist 2.
CN1CCCN(C(=O)CNC(=O)c2ccccc2F)CC1 was read as TDP1 cell CPT -11%, IL-1B inflam inh -5, DT40 TDP1 no CPT inconclusive, ClpP mod 1%, DRD3 antagonist -4 and DRD3 agonist -8.
CCCCn1c(SCC(=O)NC2CC(C)(C)NC(C)(C)C2)nc2cc(S(N)(=O)=O)ccc21 was read as TDP1 cell CPT 5%, IL-1B inflam inh 5, DT40 TDP1 no CPT 18%, ClpP mod -1%, DRD3 antagonist -12 and DRD3 agonist -3.
For COc1cc(Nc2nc3c(N)cc(C(F)(F)F)cc3nc2-c2ccccc2)cc(OC)c1OC the results were TDP1 cell CPT inconclusive, IL-1B inflam inh 7, DT40 TDP1 no CPT 13µM*, ClpP mod -1%, DRD3 antagonist 17 and DRD3 agonist 7.
`Cc1ccc(CSCC(=O)N2CCOCC2)cc1` gave TDP1 cell CPT 6.5µM*, IL-1B inflam inh 14, DT40 TDP1 no CPT 10µM*, ClpP mod 2%, DRD3 antagonist -3 and DRD3 agonist 3.
`O=C(NCCCN1CCOCC1)c1ccc2c(c1)N(Cc1ccc(F)cc1)CCS2` gave TDP1 cell CPT 16µM*, IL-1B inflam inh -5, DT40 TDP1 no CPT inconclusive, ClpP mod 4%, DRD3 antagonist -21 and DRD3 agonist -9.
CCOc1ccc(-c2nonc2NC(=O)c2oc3ccc(F)cc3c2C)cc1 was read as TDP1 cell CPT 0.92µM*, DT40 TDP1 no CPT 0.82µM*, ClpP mod -19% and DRD3 agonist -14.
Cc1ccc(-c2csc(NC(=O)CSc3nc4ccccc4c(=O)n3CCCN(C)C)n2)cc1 was read as TDP1 cell CPT 10µM*, IL-1B inflam inh -97*, DT40 TDP1 no CPT 15µM*, DRD3 antagonist -11 and DRD3 agonist -6.
`CCCc1nc2sc3c(=O)n(N)cnc3c2c2c1CCCC2` gave TDP1 cell CPT 12µM*, IL-1B inflam inh 17, DT40 TDP1 no CPT 9.2µM*, ClpP mod -1%, DRD3 antagonist -6 and DRD3 agonist 0.
For CCCC(=O)N1CCc2cc(OC)c(OC)cc2C1COc1ccc2c(C)cc(=O)oc2c1 (stereo unspecified) the results were TDP1 cell CPT inconclusive, DT40 TDP1 no CPT 13µM*, ClpP mod -5% and DRD3 agonist 3.
Screening CN(Cc1cnn(-c2ccccc2)c1)C(=O)c1ccc(S(=O)(=O)NCc2ccco2)cc1 returned TDP1 cell CPT -26%, IL-1B inflam inh -5, DT40 TDP1 no CPT inconclusive, ClpP mod 1%, DRD3 antagonist -9 and DRD3 agonist -7.
For O=C(Nc1ccc(S(=O)(=O)N2CCOCC2)cc1)c1ccc(CN2CCc3ccccc3C2)cc1 the results were TDP1 cell CPT 1.2µM*, IL-1B inflam inh inconclusive, DT40 TDP1 no CPT 0.92µM*, ClpP mod -18%, DRD3 antagonist -54* and DRD3 agonist -11.
For CCN(Cc1ccccc1)C(=O)c1cc(-c2ccccc2)n[nH]1 the results were TDP1 cell CPT inconclusive, DT40 TDP1 no CPT inconclusive, ClpP mod -2% and DRD3 agonist -7.
`CCN(c1ccccc1)c1nnc(NC(=O)Nc2ccc(Br)c(C)c2)s1` gave TDP1 cell CPT 3.3µM*, DT40 TDP1 no CPT 4.1µM*, ClpP mod 0% and DRD3 agonist -5.

Screening results as filed in PubChem.
